In PubChem BioAssay AID1851 (National Center for Advancing Translational Sciences (NCATS), 2009):
The whole screen tested about 16,000 compounds, of which about 2,600 (16%) were called active. About 20% were inconclusive and are not listed. The call rests on the fitted dose curve; in most records, active means well fitted curve in the direction sought with a large enough effect; inconclusive means small, poorly fitted or top-dose-only effect, or effect the other way; inactive means no such curve, though single readings can be large or run the other way. A selection follows.

molecular target: Cytochrome P450 2D6 (Homo sapiens) (UniProt P10635); test: Cytochrome panel assay with activity outcomes; conditions: recombinant CYP, pro-luciferin dealkylation, luminescence, p450-cyp2d6; series mostly up to 57.1 µM
Sequence (P10635 whole entry, looked up): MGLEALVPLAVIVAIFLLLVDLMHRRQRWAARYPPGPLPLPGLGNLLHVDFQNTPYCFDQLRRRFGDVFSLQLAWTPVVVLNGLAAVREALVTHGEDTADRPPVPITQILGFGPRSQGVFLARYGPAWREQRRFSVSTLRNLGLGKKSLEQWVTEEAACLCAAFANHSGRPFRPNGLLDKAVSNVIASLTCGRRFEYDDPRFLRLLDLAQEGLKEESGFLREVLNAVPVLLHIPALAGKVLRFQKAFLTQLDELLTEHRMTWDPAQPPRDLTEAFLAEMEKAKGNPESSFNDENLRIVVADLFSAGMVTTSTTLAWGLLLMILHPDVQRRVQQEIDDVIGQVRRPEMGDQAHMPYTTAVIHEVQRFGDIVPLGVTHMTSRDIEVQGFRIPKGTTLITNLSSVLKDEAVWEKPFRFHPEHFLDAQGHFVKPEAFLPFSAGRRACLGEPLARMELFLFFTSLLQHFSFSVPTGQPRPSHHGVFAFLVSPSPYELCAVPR
On the % scale 0 is the no-effect control and ±100 the full control effect.

AC50, inactive:
COc1ccc(C(=O)Nc2cc(C(C)=O)c(/C=C/N(C)C)oc2=O)cc1
Cn1c(SCC(=O)Nc2ccccc2)nc(O)cc1=O
Oc1cc(O)c2c(c1)O[C@H](c1ccc(O)c(O)c1)[C@H](O)C2
CCc1cc[n+](-c2nc3ccccc3nc2C(=C=[N-])C#N)cc1
Cn1cccc1C(=O)N1CCC[C@@]2(CCN(c3ccccn3)C2)C1
CCc1c(C(=O)O)[nH]c2ccc(Br)cc12
COc1ccc(N2CCN(C(=S)Nc3cccc(C)c3)CC2)cc1
CCNc1ncc2nc(-c3ccccc3)c(=O)n(Cc3ccc(F)cc3)c2n1
CCOc1ccc2nc(NC(=O)c3ccc(S(=O)(=O)N4CCOCC4)cc3)sc2c1
CCOCC(=O)Nc1c(C(=O)Nc2ccccc2OC)oc2ccccc12
COc1ccc(-c2cc(C(=O)Nc3nc4c(C)cccc4s3)c3ccccc3n2)cc1OC
c1ccc(-c2noc(-c3ccc4ccccc4c3)n2)cc1
O=C(O)c1cc2c(o1)CCC/C2=N\O
CN(C)c1ncc2nc(-c3cc(F)cc(F)c3)c(=O)n(CCc3ccccc3)c2n1
Clc1ncccc1-c1nc2ccccc2n1Cc1ccccc1
Cc1ccc(C2C(C=Nc3c(C)n(C)n(-c4ccccc4)c3=O)=C(c3ccccc3)Oc3ccccc32)cc1 (stereo not drawn)
COc1cc(/C=C/C(=O)N2CCN(CC(O)COc3ccccc3)CC2)cc(OC)c1OC (stereo not drawn)
CCC(=O)O[C@@H]1[C@H](C)O[C@H](O[C@H]2[C@@H](N(C)C)[C@H](O)[C@@H](O[C@@H]3[C@@H](CC=O)C[C@@H](C)[C@@H](O)/C=C\C=C/C[C@@H](C)OC(=O)C[C@@H](OC(=O)CC)[C@H]3OC)O[C@H]2C)C[C@]1(C)O
O=C1CCCN1CC(O)CS(=O)(=O)c1ccccc1 (stereo not drawn)
CCN(CC)c1ccc(N2C(=O)/C(=C/c3cccnc3)SC2=S)cc1
CC[C@]1(O)C[C@@H]2CN(CCc3c([nH]c4ccccc34)[C@](C(=O)OC)(c3cc4c(cc3OC)N(C=O)[C@H]3[C@@](O)(C(=O)OC)[C@H](C(=O)OC)[C@@]5(CC)C=CCN6CC[C@]43[C@H]65)C2)C1
O=C(N/N=C/c1ccc(O)cc1)c1ccc(COc2cc(Cl)ccc2Cl)o1
CCN(CC)c1ccc(SS(=O)(=O)O)cc1
COc1cccc(C2C3=C(CC(C)(C)CC3=O)OC(N)=C2[N+](=O)[O-])c1 (stereo not drawn)
Clc1cccc(Oc2cnc3ccccc3n2)c1
Cc1cccc(NC(=O)CCS(=O)(=O)c2cccc3nsnc23)c1C
CCNC(=O)CSc1nnc(C2CC2)n1-c1ccccc1
CS(=O)(=O)Nc1ccc(C(=O)N2CCN(c3ccccc3)CC2)cc1
C[N+](C)(CCCCCC[N+](C)(C)CCCN1C(=O)c2cccc3cccc(c23)C1=O)CCCN1C(=O)c2cccc3cccc(c23)C1=O
CC(/C=C1\N=C(SCc2ccccc2Cl)SC1=O)=C\c1ccccc1
N#CCCn1c(=O)c(-c2cccc(C#N)c2)nc2cnc(Oc3cccc(Cl)c3)nc21
C=C1C(=O)O[C@@H]2[C@@H]1CC/C(C)=C\CC[C@@]1(C)O[C@H]21
Cc1ccc(C(=O)NC(=S)Nc2ccc(S(=O)(=O)N3CCN(C)CC3)cc2)cc1
O=C(O)COC(=O)Cc1ccccc1Nc1c(Cl)cccc1Cl
O=C(c1cnccn1)N1CCC[C@@]2(CCN(c3ccncc3)C2)C1
CCOC(=O)c1cnc(-n2nc(C)cc2C)nc1NCCO
Cc1nc2c([nH]1)c(=O)n(C)c(=O)n2Cc1ccco1
O=S1(=O)C=C(N2CCOCC2)c2ccccc21
CCOP(=O)(OCC)c1nc(/C=C/c2ccccc2)oc1NCc1ccccc1
Cc1cc(=O)oc(C)c1C(=O)Nc1ccc(Cl)cn1
COCCn1c(=O)c(-c2ccccc2)nc2cnc(Nc3cccc(OC)c3)nc21
O=C(Nc1ccccc1)N1CC2(CCN(C(=O)c3cc(C(F)(F)F)cc(C(F)(F)F)c3)CC2)C1
COC(=O)Cn1c(CN(Cc2ccccc2)Cc2ccccc2)nc2c1c(=O)[nH]c(=O)n2C
Cc1c(Cl)c([N+](=O)[O-])nn1CC(=O)Nc1c(C)n(C)n(-c2ccccc2)c1=O
Nc1cc(=O)[nH]c(SCC(=O)Nc2ccc(S(=O)(=O)N3CCOCC3)cc2)n1
Cc1c(NC(=O)/C=C/c2cn(-c3ccccc3)nc2-c2ccc(F)cc2)c(=O)n(-c2ccccc2)n1C

AC50, active:
CC1=CC(=O)N(c2cccc(C(F)(F)F)c2)C1c1ccc(Cl)cc1 (stereo not drawn) 2.51 µM
CCSc1ncc(/C=N/Nc2ccc(F)cc2)n1C 0.631 µM
CC(C)C(=O)NCCc1nc2ccccc2n1CCCOc1ccc(Cl)cc1 3.16 µM
CCOC(=O)C1CCCN(C/C=C/c2ccccc2[N+](=O)[O-])C1 (stereo not drawn) 0.0708 µM
COc1ccc(C(=O)Nc2cc(OC)cc(OC)c2)cc1 7.08 µM
CCCN(CCO)Cc1ccc(F)c(Br)c1 7.94 µM
CNCCC=C1c2ccccc2C=Cc2ccccc21 5.01 µM
CN(C)C(=O)c1ccc(-c2ccc3ncnc(Nc4ccc(F)cc4)c3c2)cc1 10 µM
c1ccc(CN2CCC3(CCCc4ccccc43)CC2)cc1 0.251 µM
C=CCc1ccccc1OC[C@H](O)CNC(C)C 6.31 µM
CC(CC(=O)Nc1ccc(Cl)c([N+](=O)[O-])c1)c1ccccc1 (stereo not drawn) 0.447 µM
Cc1cc(NC(=S)Nc2ccccc2)ccc1Br 2 µM
CCCCN1CCC(COC(=O)c2cc(Cl)c(N)c3c2OCCO3)CC1 1.26 µM
CC(C)c1ccc(Cn2ccc3c4c(N)nc(NC5CC5)nc4ccc32)cc1 1 µM

activity, negative = inhibition, inactive:
Cc1ccc(S(=O)(=O)Oc2cc(S(=O)(=O)O)cc3cc(S(=O)(=O)O)cc(N)c23)cc1 8.03% [at 11.4 µM]
C[C@H](O/N=C1/[C@H]2O[C@@H]2[C@@H](O)[C@H]2[C@H]1CCn1c(=O)n(-c3ccccc3)c(=O)n12)c1cn([C@H]2COC[C@H]2O)nn1 -1.7% [at 11.4 µM]
CC1(C)NC(=O)N(c2ccc([N+](=O)[O-])c(C(F)(F)F)c2)C1=O -2.63% [at 25.6 µM]
